From PubChem BioAssay (NCI)
The panel holds about 83,000 compounds, 20% with a hit somewhere; the sample as a whole holds those more often.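 Treatment: one concentration, 48 hours, 96-well format. Scoring: percent growth, with anything below 10 considered active.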 Unmarked numbers belong to inactive results. Active and inactive are the calls of the source.

tested on: HT29 colon; assay: NCI-60 one-dose screen, 48 h (100 = growth as untreated, 0 = no growth, -100 = all killed); conditions: 10 µM unless noted

**Q.** For CC(=O)Nc1ccc2c(c1)c(NC(C)=O)nn2C(=O)Nc1ccc(Cc2ccccc2)cc1, which growth is on record?
**A.** The growth was 89.1%.

**Q.** With Cc1ccc2c(c1)O/C(=C\c1cccc(OCC(=O)c3ccccc3)c1)C2=O as the compound, how does the growth read?
**A.** Its growth is 118%.

**Q.** With Nc1nc(SCc2ccccc2)c2ncn(C3CCCC3)c2n1 as the compound, how does the growth read?
**A.** The growth was 114%.

**Q.** How did the growth turn out when Cn1c2ccccc2c2c3c(c4c5ccccc5n(CCCCCC#N)c4c21)C(=O)N(O)C3=O was run?
**A.** Its growth is 4.37% (active).

**Q.** How did the growth turn out when CCN(CC)Cc1cc(Nc2c3ccc(Cl)cc3nc3c(C)cccc23)ccc1O was run?
**A.** Its growth is -41.8% (active).

**Q.** CS(=O)(=O)c1ccc(-c2cnc3ccc(-c4cccc(S(C)(=O)=O)c4)nn23)cc1 was tested. Which growth did it give?
**A.** Its growth is 33.7%.

**Q.** For COc1ccc(CCN2CCCn3c2nc2ccccc2c3=O)cc1, which growth is on record?
**A.** Its growth is 11.8%.

**Q.** Which growth does the source give for CC#CC#Cc1cccc(=O)o1 here?
**A.** The growth was 45.3%.

**Q.** Which growth does the source give for c1ccc2c(Nc3cccc4ccccc34)cccc2c1 here?
**A.** The growth was 15.8%.

**Q.** c1ccc(CSc2ncnc3nc[nH]c23)nc1 was tested. Which growth did it give?
**A.** Its growth is 112%.

**Q.** For O=C(O)c1cccnc1Br, which growth is on record?
**A.** The growth was 109%.

**Q.** With COc1ccc(-c2cc(-c3cccnc3)nc3sc4c(=O)n(-c5ccc(C)cc5)cnc4c23)cc1OC as the compound, how does the growth read?
**A.** The growth was 104%.

**Q.** How did the growth turn out when CNC(=O)c1cc(Oc2ccc3nc(NC(=O)Nc4ccc(CN5CCOCC5)c(C(F)(F)F)c4)sc3c2)ccn1 was run?
**A.** The growth was 45.3%.

**Q.** For CCN(CC)CCCC(C)NCCCNc1cccc2cccnc12 (stereo unspecified), which growth is on record?
**A.** Its growth is 92%.

**Q.** CCCCN(CCCC)Cc1c(C)[nH]c2cc(OC)ccc2c1=O was tested. Which growth did it give?
**A.** The growth was 93.9%.

**Q.** For O=C1C[C@H](Sc2nc(-c3ccc(F)cc3)cc(C(F)(F)F)n2)[C@H]2CO[C@@H]1O2, which growth is on record?
**A.** The growth was 75.5%.
